Activity calls are given as the source filed them.

Test [1] in a line: optical density shifts of acrAB sulA E. coli – strain DRC41, OD650, 48 h, E. coli filamentation inducer project, primary screen (AID 1152).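 Note: E. coli MC1000 strain DRC41 lacking acrAB efflux pump and sulA.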 Conditions: higher = more signal, called active from +8 up or from −8 down.
Test [2] in a line: probe aLefty1 binding on compound microarray – biochemical, small-molecule microarray, 635/667 nm fluorescence, primary screen (AID 1153).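 Note: score merges spot fluorescence with signal-to-noise ratio from the scanned slide images.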 Particulars: higher = more signal.
A short description of test [3]: plasmodial surface anion channel blockers, osmotic lysis – cell-based, P. falciparum Indochina, OD700, 1 h, primary screen (AID 1154). Conditions: P. falciparum Indochina infected RBC osmotic lysis, higher = more signal, called active from +8 up or from −8 down.
The nature of test [4]: plasmodial surface anion channel blockers, osmotic lysis – cell-based, P. falciparum Indochina, OD700, 2 h, primary screen (AID 1155).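 Note: lysis reports solute entry through the parasite surface anion channel PSAC.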 Particulars: P. falciparum Indochina infected erythrocytes, higher = more signal, called active from +8 up or from −8 down.
Test [5] can be described thus: changes in parasitized red cell lysis, either direction – P. falciparum Indochina, OD700, 3 h, PSAC antagonist project, primary screen (AID 1156). Particulars: P. falciparum-infected erythrocytes, osmotic lysis, higher = more signal, called active from +8 up or from −8 down.
The nature of test [6]: plasmodial surface anion channel blockers, osmotic lysis – cell-based, P. falciparum Indochina, OD700, 18 h, primary screen (AID 1157). Conditions: P. falciparum Indochina infected erythrocytes, osmotic lysis OD700, 18 h; higher = more signal, called active from +8 up or from −8 down.
A short description of test [7]: S6 kinase pathway phospho-S6 level changes – cell-based, A549, cytoblot, luminescence, serum-stimulated, primary screen (AID 1158).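 Note: serum-stimulated A549 lung adenocarcinoma cells; signal is phosphorylated S6 detected by cytoblot immunostaining with HRP secondary.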 Particulars: 5 h, higher = more signal.
Test [8] concerns the target NADPH oxidase 2 (Homo sapiens) (UniProt P04839). As to the kind of experiment: compounds shifting NOX2 Amplex Red fluorescence – cell-based, HEK293-NOX2, PMA-stimulated, NOX inhibitor project, primary screen (AID 1159). Note: test concentration not given here. Conditions: 45 min, higher = more signal, called active from +8 up or from −8 down.
The target of test [9] is NADPH oxidase 4 (Homo sapiens) (UniProt Q9NPH5). Put plainly: compounds shifting NOX4 Amplex Red fluorescence – cell-based, HEK293-NOX4, tetracycline-induced, NOX inhibitor project, primary screen (AID 1160). Conditions: HEK293-NOX4, Amplex Red H2O2 fluorescence, 45 min; higher = more signal, called active from +8 up or from −8 down.
Sequence of NADPH oxidase 4 (Homo sapiens) (Q9NPH5 whole entry, looked up): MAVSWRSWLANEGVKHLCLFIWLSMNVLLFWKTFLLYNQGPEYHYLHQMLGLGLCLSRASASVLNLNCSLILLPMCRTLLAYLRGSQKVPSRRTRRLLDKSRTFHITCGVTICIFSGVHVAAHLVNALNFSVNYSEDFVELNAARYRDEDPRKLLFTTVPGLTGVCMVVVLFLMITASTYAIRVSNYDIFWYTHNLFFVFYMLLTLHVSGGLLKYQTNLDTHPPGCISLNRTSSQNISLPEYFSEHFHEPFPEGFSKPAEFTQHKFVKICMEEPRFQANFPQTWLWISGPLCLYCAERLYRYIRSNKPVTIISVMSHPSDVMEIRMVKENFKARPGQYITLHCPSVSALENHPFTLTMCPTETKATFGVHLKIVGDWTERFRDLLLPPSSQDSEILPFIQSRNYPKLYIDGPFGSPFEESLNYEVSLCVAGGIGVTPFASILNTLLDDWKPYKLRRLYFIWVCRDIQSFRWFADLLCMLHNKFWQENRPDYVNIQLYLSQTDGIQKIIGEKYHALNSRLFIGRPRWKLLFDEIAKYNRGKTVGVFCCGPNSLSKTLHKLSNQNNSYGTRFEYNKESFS
The target of test [10] is NADPH oxidase 5 (Homo sapiens) (UniProt Q96PH1). As to the kind of experiment: compounds shifting NOX5 Amplex Red fluorescence – cell-based, HEK293-NOX5, NOX inhibitor project, primary screen (AID 1161). Conditions: HEK293-NOX5, ionomycin, 45 min, higher = more signal.
Sequence of NADPH oxidase 5 (Homo sapiens) (Q96PH1 whole entry, looked up): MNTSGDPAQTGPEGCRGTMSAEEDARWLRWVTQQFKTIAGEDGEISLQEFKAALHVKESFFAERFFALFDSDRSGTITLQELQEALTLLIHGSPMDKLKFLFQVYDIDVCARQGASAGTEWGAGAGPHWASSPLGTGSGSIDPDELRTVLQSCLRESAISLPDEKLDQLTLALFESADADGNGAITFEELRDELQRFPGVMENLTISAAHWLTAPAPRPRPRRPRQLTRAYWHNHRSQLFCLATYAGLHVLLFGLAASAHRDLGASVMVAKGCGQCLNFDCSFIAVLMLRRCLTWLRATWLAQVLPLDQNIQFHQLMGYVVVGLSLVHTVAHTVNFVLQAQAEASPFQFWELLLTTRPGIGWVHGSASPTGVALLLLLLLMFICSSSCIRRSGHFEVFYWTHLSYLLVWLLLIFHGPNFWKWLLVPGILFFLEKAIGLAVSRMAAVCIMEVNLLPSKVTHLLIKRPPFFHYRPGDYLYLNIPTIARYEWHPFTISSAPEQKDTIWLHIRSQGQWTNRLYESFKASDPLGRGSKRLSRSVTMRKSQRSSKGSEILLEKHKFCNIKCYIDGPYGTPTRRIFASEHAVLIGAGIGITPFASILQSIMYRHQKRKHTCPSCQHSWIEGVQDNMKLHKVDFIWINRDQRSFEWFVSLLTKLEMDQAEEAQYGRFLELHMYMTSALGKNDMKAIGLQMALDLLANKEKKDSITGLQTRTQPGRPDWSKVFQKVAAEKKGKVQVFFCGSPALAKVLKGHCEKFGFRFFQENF
Test [11] is described as follows: compound effects on lung adenocarcinoma cell viability – A549, calcein-AM fluorescence, 48 h, basal, profiling panel (AID 1162). Note: test concentration not given here. Conditions: higher = more signal.
Test [12] can be described thus: compound effects on differentiated 3T3-L1 adipocyte viability – cell-based, 3T3-L1 adipocytes, calcein-AM fluorescence, 48 h, basal, profiling panel (AID 1163). Note: test concentration not given here. Particulars: 3T3-L1 adipocytes viability, higher = more signal.
A short description of test [13]: compound effects on hepatocellular carcinoma cell viability – HepG2, calcein-AM fluorescence, 48 h, basal, profiling panel (AID 1164). Note: test concentration not given here. Conditions: higher = more signal.
Test [14] can be described thus: compound effects on multiple myeloma cell viability – MM1S, calcein-AM fluorescence, 48 h, basal, profiling panel (AID 1165). Note: test concentration not given here. Conditions: higher = more signal.
The nature of test [15]: calcein-AM signal in unstimulated myeloma cells – cell-based, calcein-AM fluorescence, 48 h, PK04 Diversity Set, profiling panel (AID 1166).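 Note: cells grown under basal conditions without added stimulus; test concentration not given here.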 Particulars: RPMI8226 myeloma viability, higher = more signal.
The nature of test [16]: JC-1 mitochondrial signal, unstimulated HepG2 cells – cell-based, JC-1 fluorescence, 24 h, 100 nL compound, profiling panel (AID 1167). Note: test concentration not given here. Conditions: HepG2 mitochondrial potential, higher = more signal.
Test [17] can be described thus: JC-1 mitochondrial signal, unstimulated adipocytes – cell-based, JC-1 fluorescence, 3T3-L1 adipocytes, 24 h, 100 nL compound, profiling panel (AID 1168). Note: test concentration not given here. Particulars: JC-1 mitochondrial fluorescence, higher = more signal, called active from +8 up or from −8 down.
The nature of test [18]: JC-1 mitochondrial signal, unstimulated myeloma cells – cell-based, JC-1 fluorescence, RPMI8226, 24 h, 100 nL compound, profiling panel (AID 1169). Note: test concentration not given here. Particulars: JC-1 mitochondrial potential fluorescence, higher = more signal.
Test [19] in a line: JC-1 mitochondrial signal, unstimulated MM1S myeloma – cell-based, JC-1 fluorescence, 24 h, 100 nL compound, profiling panel (AID 1170). Note: test concentration not given here. Conditions: MM1S mitochondrial potential, higher = more signal.
Test [20] is described as follows: resazurin metabolic signal in A549 cells – cell-based, resazurin fluorescence, 24 h, PK04 Diversity Set, profiling panel (AID 1171). Note: test concentration not given here. Particulars: A549 viability, higher = more signal, called active from +8 up or from −8 down. In general terms: Alamar Blue is a resazurin reagent that responds to reducing activity.

Sequence of NADPH oxidase 2 (Homo sapiens) (P04839 whole entry, looked up): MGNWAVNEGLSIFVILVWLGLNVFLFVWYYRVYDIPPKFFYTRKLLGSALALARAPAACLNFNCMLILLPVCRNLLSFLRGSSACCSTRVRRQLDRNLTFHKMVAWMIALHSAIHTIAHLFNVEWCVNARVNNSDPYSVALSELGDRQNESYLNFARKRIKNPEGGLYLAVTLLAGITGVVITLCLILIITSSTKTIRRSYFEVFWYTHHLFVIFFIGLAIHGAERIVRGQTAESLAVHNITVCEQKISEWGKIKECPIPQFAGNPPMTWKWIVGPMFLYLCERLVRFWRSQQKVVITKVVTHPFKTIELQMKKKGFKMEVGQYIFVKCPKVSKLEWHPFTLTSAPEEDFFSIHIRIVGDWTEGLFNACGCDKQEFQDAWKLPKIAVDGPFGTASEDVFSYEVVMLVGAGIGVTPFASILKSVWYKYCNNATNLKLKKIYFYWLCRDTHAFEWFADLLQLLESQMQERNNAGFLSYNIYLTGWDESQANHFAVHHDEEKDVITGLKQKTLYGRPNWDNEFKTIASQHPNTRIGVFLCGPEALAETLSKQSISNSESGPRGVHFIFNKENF

For `C=C(COC)C(=O)CC[C@H](OC(=O)c1cccnc1)c1ccc(OCCO)cc1`, the z-score in [1] was -0.367 (inactive); in test [3] it was 9.54 (active); in test [4], 1.2 (inactive); in test [5], 0.247 (inactive); in test [6] it was 0.553 (inactive); in [7] it was -0.271. Also, the z-score was -0.253 (inactive) in test [8]; 0.592 (inactive) in test [9]; -1.26 in test [10]; 0.369 in test [11]; 0.0993 in test [12]; 0.143 in test [13]. For the same molecule, the z-score in [14] is -1.93; in [15] it was -0.418; in test [16] it was -1.02; in test [17] it was -0.351 (inactive); in test [18] it was 0.878; in test [19], -0.0164. In addition, the z-score in test [20] is -0.552 (inactive). In test [2], this molecule showed a composite z-score of -0.285.
With `COC(=O)[C@@]1(Cc2ccc(OC)cc2)[C@H]2c3cc(C(=O)N4CCCC4)n(Cc4c(CO)[nH]cc(C)c4=O)c3C[C@H]2CN1C(=O)c1ccccc1`, the z-score in [1] was -0.552 (inactive); in test [3], 0.843 (inactive); in test [4], -0.163 (inactive); in test [5], 0.455 (inactive); in [6] it was -1.46 (inactive); in [7], 2.57. For the same molecule, the z-score in test [8] was 0.753 (inactive); in [9], 0.386 (inactive); in test [10], -4.96; in test [11], -0.37; in test [12], 0.454; in [13], 0.375. Besides, the z-score in test [14] is -0.206; in [15] it was 0.501; in test [16], 2.94; in test [17], 0.926 (inactive); in [18] it was 0.166; in test [19], -1.19. The z-score in test [20] is 0.582 (inactive). This molecule registered a composite z-score in test [2] of 0.213.
Regarding `CC(=O)c1ccc(C(O)C2C=CC3C(=O)N(c4ccccc4)C(=O)C3N2Nc2ccc(C(C)C)cc2)cc1` (stereo not given), the z-score in test [1] was -1.08 (inactive); in test [3], 12.7 (active); in test [4], 3.03 (inactive); in test [5], 1.42 (inactive); in test [6], 1.47 (inactive); in [7], -0.617. Moreover, the z-score was -1.6 (inactive) in test [8]; -1.6 (inactive) in test [9]; -2.08 in [10]; -0.301 in [11]; -1.69 in [12]; 0.123 in [13]. Also, the z-score in [14] was -1.1; in test [15], -0.994; in test [16] it was -2.03; in test [17], -1.56 (inactive); in test [18], -0.293; in test [19], -1.29. For the same molecule, the z-score in test [20] was -0.532 (inactive). The same molecule showed a composite z-score in [2] of 0.281.
Consider `COC(=O)[C@@]1(Cc2ccccc2)[C@H]2c3cc(C(=O)N4CCCC4)n(Cc4ccc(OC)c(OC)c4)c3C[C@H]2CN1C(=O)c1ccccc1`, for which the z-score in [1] was -1.08 (inactive); in test [3] it was 1.76 (inactive); in [4], 0.41 (inactive); in test [5], 2.24 (inactive); in test [6], 0.861 (inactive); in test [7], -0.321. Besides, the z-score in test [8] was 0.136 (inactive); in [9] it was 0.104 (inactive); in test [10], -3.31; in test [11] it was 0.126; in test [12] it was 0.106; in test [13], -0.257. Moreover, the z-score in [14] is -0.571; in test [15] it was -1.05; in test [16], 3.84; in test [17], 1.09 (inactive); in test [18] it was -0.73; in test [19], -0.52. Besides, the z-score in [20] was 0.613 (inactive). The composite z-score in test [2] was found to be 0.347.
Consider `O=C1C[C@@](C(=O)NC2CC2)(c2ccc([N+](=O)[O-])cc2)[C@@H](c2ccc(CO)cc2)N1C1CCCCC1`, for which the z-score in test [1] is 1.25 (inactive); in [3], 1.97 (inactive); in test [4], -0.0047 (inactive); in test [5], 0.736 (inactive); in test [6] it was -0.115 (inactive); in test [7], 3.97. For the same molecule, the z-score is -1.06 (inactive) in test [8]; -3.7 (inactive) in test [9]; -5.08 in test [10]; 1.91 in test [11]; 1.24 in test [12]; -0.0212 in [13]. Moreover, the z-score in test [14] is -0.177; in test [15] it was -1.3; in [16], 1.28; in [17], 0.0821 (inactive); in test [18], -0.00601; in [19], -1.18. The z-score in test [20] was 1.04 (inactive). In [2], this molecule registered a composite z-score of 0.345.
For `COc1cc(C(O)C2C=CC3C(=O)N(c4ccccc4)C(=O)C3N2Nc2ccccc2)cc(OC)c1OC` (stereo not given), the z-score in test [1] is -0.915 (inactive); in test [3], 26.2 (active); in [4], 12.1 (active); in test [5], 1.18 (inactive); in [6], 1.73 (inactive); in [7], -0.817. Also, the z-score is -1.61 (inactive) in [8]; -3.49 (inactive) in test [9]; -3.2 in test [10]; -0.591 in test [11]; -1.66 in test [12]; -0.342 in [13]. Also, the z-score in test [14] is 0.294; in test [15], -0.0482; in test [16] it was -2.43; in test [17], -1.22 (inactive); in test [18], -0.953; in test [19], -0.116. Further, the z-score in [20] was -0.427 (inactive). Moreover, in test [2], the composite z-score was 0.501.
As for `C=C(CCCC)C(=O)CC[C@@H](OC(=O)c1ccccc1-c1ccccc1C(=O)O)c1ccccc1OCCO`, the z-score was 0.414 (inactive) in test [1]; 6.1 (inactive) in [3]; 0.148 (inactive) in test [4]; -0.138 (inactive) in test [5]; -1.14 (inactive) in [6]; 0.332 in test [7]. Further, the z-score in test [8] was 1.78 (inactive); in [9], 0.0357 (inactive); in test [10], -1.39; in [11] it was 1.54; in [12], 2.03; in test [13], -0.29. The z-score is -3.39 in test [14]; -3.95 in test [15]; -0.688 in test [16]; 0.306 (inactive) in test [17]; -0.67 in [18]; -0.203 in test [19]. The z-score in [20] is 0.573 (inactive). The molecule also displayed a composite z-score in test [2] of -0.0003.
For the molecule `[N-]=[N+]=Nc1ccccc1C[C@]1(C(=O)N2CCOCC2)N=C(c2ccc(OCCCO)cc2)O[C@H]1c1ccccc1N=[N+]=[N-]`, the z-score in test [1] is 1.76 (inactive); in test [3], 30.7 (active); in [4] it was 25.3 (active); in [5], 1.18 (inactive); in test [6], 6.73 (inactive); in test [7] it was 2.28. For the same molecule, the z-score in [8] was -2.86 (inactive); in test [9], 0.383 (inactive); in test [10], -2.57; in test [11], 0.961; in test [12], 0.744; in test [13] it was -0.621. For the same molecule, the z-score in test [14] is -1.77; in [15], -2.98; in test [16], 1.81; in test [17] it was -0.0199 (inactive); in test [18] it was -1.01; in test [19], -2.03. Moreover, in test [20], the z-score is -2.16 (inactive). The molecule also returned a composite z-score in [2] of 0.15.
For `Cc1ccc(S[C@]2(C(=O)NCCCN(C)C)CC(=O)N(Cc3ccccc3C(F)(F)F)[C@@H]2c2ccc(CO)cc2I)cc1`, the z-score in test [1] is -0.527 (inactive); in [3], 3.14 (inactive); in [4] it was 0.684 (inactive); in [5], 0.32 (inactive); in test [6], 0.377 (inactive); in test [7], -0.579. Besides, the z-score is -0.632 (inactive) in [8]; -1.08 (inactive) in test [9]; 1.96 in test [10]; 0.476 in test [11]; 0.449 in test [12]; -0.297 in test [13]. Further, the z-score in test [14] was -2.72; in test [15], -1.87; in test [16] it was -0.817; in [17] it was -0.395 (inactive); in [18], -0.302; in test [19], -1.35. The z-score in test [20] is 0.537 (inactive). In [2], the composite z-score is -0.629.

Values taken from PubChem BioAssay.
